# Hit rate of the full screen: of about 1,100 compounds, about 260 (24%) were called active. The list is a sample of the results. A number with no mark means an inactive call.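 Rule for the calls: active = surface receptor percent response at or below 58%, roughly 3 SD from nonfluorescent compounds; inactive = the rest.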
# Molecular target: Beta-2 adrenergic receptor (Homo sapiens) (UniProt P07550)
# Assay: agonist-driven loss of surface beta2AR – cell-based, FAP fluorogen, flow cytometry, single point, cherry pick 1, confirmation (AID 540358)
# Conditions: Am2.2-beta2AR cells, at 10 µM, hits give low values
# Sequence of Beta-2 adrenergic receptor (Homo sapiens) (P07550 whole entry, looked up): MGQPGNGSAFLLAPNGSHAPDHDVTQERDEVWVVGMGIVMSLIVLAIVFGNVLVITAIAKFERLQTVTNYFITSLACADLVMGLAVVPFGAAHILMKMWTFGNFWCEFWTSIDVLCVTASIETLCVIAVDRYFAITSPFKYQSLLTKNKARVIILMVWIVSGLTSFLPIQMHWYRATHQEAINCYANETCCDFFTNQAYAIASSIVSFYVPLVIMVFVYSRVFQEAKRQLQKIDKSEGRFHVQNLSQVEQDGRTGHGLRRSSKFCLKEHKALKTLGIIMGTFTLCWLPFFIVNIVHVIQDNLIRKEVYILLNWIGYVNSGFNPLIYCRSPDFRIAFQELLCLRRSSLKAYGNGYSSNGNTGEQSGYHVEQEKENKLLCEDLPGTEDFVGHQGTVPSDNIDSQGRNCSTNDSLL
row,Compound,percent response (surface receptor)
1,CC(Cc1ccccc1)NCCC(c1ccccc1)c1ccccc1 (stereo not drawn),105%
2,CCC(=O)c1ccc(OCC(=O)N2CCN(CC(=O)Nc3ccc(C)cc3)CC2)cc1,10.7% (active)
3,O=C1NC(=O)C(CCc2ccccn2)(Cc2cccc(Cl)c2Cl)C(=O)N1c1ccc(Br)cc1 (stereo not drawn),91.2%

# Reference: PubChem BioAssay AID540358 (NMMLSC, 2011)
